A selection: hits, their analogues and other compounds. The true share with any hit is near 7.3%.
RORgamma inh – ROR gamma (mouse) transcription inhibition | P51450 | Drosophila S2 Gal4-RORgamma UAS-luciferase reporter, 20 h | Potency, µM (series often up to 53.6 µM), most hits filed as inhibitors | 310,000 compounds, 5.4% hits | AID 2551; also: nearly all actives have a fitted effect of over 60% in size
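ROR gamma transcriptional activity was tracked as Gal4-UAS luciferase output in stably transfected Drosophila Schneider cells, with compound added 1 hr before 700 uM copper sulfate induction and a 20 hr ambient-temperature incubation.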
Gal4-VP16 FLuc – inhibits Gal4-VP16 luciferase reporter, ROR gamma counter-screen; Drosophila S2 Gal4-VP16 UAS-luciferase, luminescence, 20 h; 310,000 compounds, 3.5% hits; Potency, µM (top dose mostly 53.6 µM), hits mostly inhibitors;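 also: Gal4-VP16 expression switched on by copper sulfate through the metallothionein promoter; nearly all actives have a fitted effect of over 50% in size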
Tau ThT inhib – blocks human tau fibril formation measured by thioflavin T; P10636; recombinant tau K18 P301L, heparin-induced fibrillization, ThT fluorescence; Potency, µM (doses to about 57.4 µM), actives largely listed as inhibitors; 270,000 compounds, 2.1% hits; also: nearly all actives have a fitted effect of over 55% in size
Target sequence (P10636 561-689 P618L limits assumed): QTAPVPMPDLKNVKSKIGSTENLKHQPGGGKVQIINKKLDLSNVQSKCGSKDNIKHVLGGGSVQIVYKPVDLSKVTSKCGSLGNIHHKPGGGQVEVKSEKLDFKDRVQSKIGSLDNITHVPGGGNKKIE
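ThT emission at 510 nm, taken 1 hr after adding 30 uM dye, quantifies aggregates formed when 20 uM heparin acts on human tau K18 P301L for 6 hr at 37 C.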
Tau fluor cs – counter-screen for tau fibril formation inhibitors | Potency, µM (titrated, usually from 57.7 µM) | 280,000 compounds, 0.93% hits | tau K18 P301L Alexa594 fluorescence, heparin fibrillization | AID 1463; also: nearly all actives have a fitted effect of over 55% in size
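Human K18 P301L tau (15 uM unlabeled plus 0.24 uM Alexa 594-labeled, final) in 100 mM sodium acetate pH 7 was mixed with compound and 20 uM heparin and incubated 6 hr at 37 C.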
Tau FP inhib – inhibitors of human tau fibril formation | K18 P301L tau heparin fibrillization, Alexa594 FP, 6 h | Potency, µM (doses to about 57.7 µM), usual class: inhibitors | 280,000 compounds, 0.39% hits | AID 1468; also: nearly all actives have a fitted effect of over 55% in size
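Heparin (20 uM) drove fibril formation of recombinant tau K18 P301L, 15 uM unlabeled with 0.24 uM Alexa 594 label, for 6 hr at 37 C in 100 mM sodium acetate pH 7. Fluorescence polarization (555/632 nm) read 1 hr after 30 uM ThT.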
Hits are given with their value; 0 = inactive; ? = inconclusive; - = not tested or not shown; [ ] = remark or other dose. Calls follow the shape of the dose curve; as a rule, active = well fitted curve in the direction sought with a large enough effect; inconclusive = small, poorly fitted or top-dose-only effect, or another doubt; inactive = no such curve, though single readings can be large; an effect the other way counts as inactive or inconclusive.

SMILES | RORgamma inh | Gal4-VP16 FLuc | Tau ThT inhib | Tau fluor cs | Tau FP inhib
S=c1[nH]nc(-c2ccncc2)n1/N=C/C=C/c1ccco1 | ? | 0 | ? | 0 | 0
CCCCOC(=O)CCn1[nH]c(=O)c2ccccc2c1=O | 0 | ? | 0 | 0 | 0
Cc1csc(NC(=O)c2ccc(C(=O)Nc3nc(C)cs3)cc2)n1 | 0 | 0 | ? | 0 | 0
CCCCC/C=C\C/C=C\C/C=C\C/C=C\CCCCCC(N)=O | 0 | 0 | 0 | 0 | 0
NCCn1oc(=O)[nH]c1=O | - | - | 0 | 0 | 0
CC(C)CNC(=S)NC1CC2CCC(C1)N2Cc1ccccc1 (centres undefined) | 10µM | ? | 0 | 0 | 0
O=C(Nc1cccc(Cl)c1Cl)C1CCCO1 (centres undefined) | 0 | 0 | - | - | -
COC(=O)N1CCC[C@@]2(CCN(c3ccccn3)C2)C1 | 0 | 0 | - | - | -
CCn1c(-c2ccccc2SC)n[nH]c1=S | 14µM | 0 | 0 | 0 | 0
Cc1cccc(C2=NN(c3ccc(Br)cc3)[C@@H](C(=O)N3CCOC3=O)[C@@H]2c2ccccc2)c1 | 0 | 0 | 0 | ? | 0
O=C(Nc1ccc(-c2csc(Nc3ccc(Cl)cc3)n2)cc1)c1cccc(C(F)(F)F)c1 | 0 | 0 | ? | 3.98µM[quencher] | 0
CC1CC(Nc2cccc(O)c2)=CC(=O)O1 (centres undefined) | 0 | 0 | 0 | 0 | 0
CC(=O)c1ccc(NC(=S)NC(C)CCc2ccccc2)cc1 (centres undefined) | 7.9µM | 20µM | 0 | ? | ?
CC(C)c1nc(SCC(=O)c2ccc(F)cc2)c2ccccc2n1 | 5.6µM | ? | ? | 0 | ?
CCc1ccc2oc(C(=O)NCC(c3ccc(Cl)cc3)N3CCOCC3)c(C)c2c1 (centres undefined) | - | - | ? | 0 | 0
O=C(CCCOc1ccccc1)Nc1nc2ccccc2[nH]1 | 7.08µM | 0 | 0 | 0 | 0
COc1ccc(NC(=O)c2c(N)c(C(=O)c3ccc(C)cc3)n3ccccc23)cc1OC | - | - | 0 | 0 | 0
COc1cc(/C=C2/SC(=S)N(Cc3ccccc3)C2=O)ccc1O | ? | 0 | - | - | -
CCOC(=O)N1CCN(C(=O)C2CCN(S(=O)(=O)CC)CC2)CC1 | 0 | 0 | 0 | 25µM[quencher] | ?
COc1ccc(NC(=O)N2CCN(c3cc(-c4noc(C)n4)ccc3C)CC2)c(OC)c1 | - | - | 0 | 0 | 0
Cc1onc(-c2c(F)cccc2Cl)c1C(=O)NC1=NCCS1 | 14µM | 22µM | 0 | 0 | 0
Cc1ccc(NC(=S)NCCc2ccc(S(N)(=O)=O)cc2)cc1C | ? | 0 | 0 | 0 | 0
Cc1cc(C)cc(-n2c(C)cc(C(=S)N3CCOCC3)c2C)c1 | 3.2µM | 16µM | 0 | 0 | 0
O=C(c1ccccc1F)N(Cc1nc2ccccc2c(=O)[nH]1)C1CCCC1 | 2.8µM | 7.9µM | 0 | 0 | 0
O=C(CC1NCCNC1=O)Nc1ccc(F)c(Cl)c1 (centres undefined) | - | - | 0 | 0 | 0
SMILES | RORgamma inh | Gal4-VP16 FLuc | Tau ThT inhib | Tau fluor cs | Tau FP inhib
CCOc1ccc2nc(N/C(N)=N/C(=S)Nc3cccc(OC)c3)nc(C)c2c1 | 0.794µM | ? | 0 | 0 | 0
CC(C)Nc1nnc(Sc2ccc(Cl)cc2[N+](=O)[O-])s1 | 0[10 µM] | 0 | 0 | 0 | 0
CCc1ccc(NC(=O)Nc2ccc3c(c2)N(C)C(=O)CS3)cc1 | 0 | 0 | 0 | 17.8µM[quencher] | ?
CCOC(=O)N1CCN(C(=O)c2cc3c(s2)-c2c(C)cccc2OC3)CC1 | 0 | 0 | - | - | -
COc1ccc(Nc2cc(C(=O)NCc3ccccc3)c3ccccc3n2)c(OC)c1 | - | - | ? | 7.94µM[quencher] | ?
CN(C)C(=O)c1ccc(-c2ccc3ncnc(N4CCNCC4)c3c2)cc1 | 0 | 0 | - | - | -
Cc1ccc(-n2c(NN)nc3ccccc3c2=O)c(C)c1 | ? | 20µM | ? | 0 | 0
O=C(NC1CCCC1)C(c1ccccn1)N(C(=O)c1csnn1)c1ccc(F)cc1 (centres undefined) | 0 | 0 | - | - | -
Cc1ccc(NC(=O)CSc2nncn3c2cc2sccc23)cc1F | - | - | 0 | 0 | 0
COC(=O)CNC(=O)c1cc(-c2ccncc2)nc2c(C)c(Cl)ccc12 | 0 | 0 | 0 | 0 | 0
Fc1ccc2nc(Nc3nc4cc5c(cc4s3)OCCO5)sc2c1 | 11.2µM | 12.6µM | 10µM | 14.1µM[quencher] | 0
CN1CC(=O)NC1=NC(=O)c1ccc(Cl)c(S(=O)(=O)N2CCCCCC2)c1 | 3.55µM | 15.8µM | 0 | 0 | 0
COc1ccc(NC(=O)/C(Cl)=C(/Cl)S(=O)Cc2ccccc2Cl)cn1 (centres undefined) | 1µM | 4.5µM | 8.9µM | 0 | ?

Source: PubChem (National Center for Advancing Translational Sciences (NCATS))
